Test in all cases: PBM binding z-score (relative to random genomic background probes); higher = stronger binding; sequences stand for … in GC…GCGATTGACAGCGTAGAATGAAGG
Experiment [1] concerns RARb homodimer (NR concentration 270 nM). Summed up:
(§1)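 Each nuclear receptor dimer, without ligand, was incubated for 1 h on custom Agilent 4×180K protein-binding microarrays. Binding was detected with antibodies against each partner (one per run), and scanned fluorescence was regression-normalized. The binding z-scores are referenced to random human genomic background probes.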

For experiment [2], the system named is RARg:RXRa (NR concentration 270 nM, RXRa partner concentration 90 nM). Summed up:
as §1

For experiment [3], the system named is RARg homodimer (NR concentration 270 nM). The procedure, abridged: as §1
For experiment [4], the system named is RXRa DBDmut IVT, anti-RXR (DBD mutation: RXRa K156A/R161A, NR concentration 90 nM). The procedure, abridged:
as §1

Experiment [5] relates to RXRa homodimer (NR concentration 180 nM). The procedure, abridged: as §1
Experiment [6] deals with THRa:RXRa (NR concentration 90 nM, RXRa partner concentration 90 nM). The procedure, abridged: as §1
Experiment [7] relates to THRa homodimer (NR concentration 90 nM). The procedure, abridged: as §1
For experiment [8], the system named is VDR homodimer (NR concentration 270 nM). Summed up: as §1

Turning to CCTGCTAGGTCATGGTCATCTAATCTACAGTATG, the PBM binding z-score in experiment [1] was found to be 3.47; in experiment [2], 4; in experiment [3], 4.75; in experiment [4] it was 1.78; in experiment [5], 2.78; in experiment [6], 3.08. In addition, the PBM binding z-score in experiment [7] is 1.52; in experiment [8], 0.674.

Turning to GCTATTAGTTGAAAGTGCAACCGAATGATTCTCG, the PBM binding z-score was found to be 0.667 in experiment [1]; 0.42 in experiment [2]; 0.38 in experiment [3]; 1.14 in experiment [4]; 0.575 in experiment [5]; 0.147 in experiment [6]. The figures for the PBM binding z-score in experiment [7] and in experiment [8] were -0.293 and 0.388, respectively.

As to ATATGTAGGTTAGCTGGGGGCATTCAGACTAGGC, the PBM binding z-score in experiment [1] turned out to be 2.15; in experiment [2], 2.32; in experiment [3] it was 2.43; in experiment [4], 1.71; in experiment [5], 1.67; in experiment [6] it was 4.62. For the same sequence, the PBM binding z-score in experiment [7] was found to be 1.84; in experiment [8] it was 2.94.

With GATACAGGGTCAGCGAGAGGCCAGAGTATGGAAA, the PBM binding z-score in experiment [1] turned out to be 3.12; in experiment [2] it was 6.57; in experiment [3] it was 4.48; in experiment [4] it was 1.31; in experiment [5] it was 4.6; in experiment [6], 3.3. In addition, the PBM binding z-score in experiment [7] stood at 0.369; in experiment [8] it was 0.864.

Regarding ACAGACAGGTGAGTGAAGGTAACCCAGCTGGACG, the PBM binding z-score in experiment [1] was 0.564; in experiment [2], 0.107; in experiment [3], 0.469; in experiment [4] it was -0.852; in experiment [5], 0.562; in experiment [6], 1.63. Moreover, the PBM binding z-score in experiment [7] was 0.00911; in experiment [8], -0.164.

As to TTACCAAGGTGAGCTGAAGTCGTTGATCCAACTC, the PBM binding z-score in experiment [1] is -0.14; in experiment [2], 0.0635; in experiment [3] it was -0.108; in experiment [4] it was -0.671; in experiment [5] it was 0.0519; in experiment [6], 0.821. For the same sequence, the figures for the PBM binding z-score in experiment [7] and in experiment [8] were -0.297 and -0.905, respectively.

Regarding AGAACGAGGGCACGCTGACTTGATAGCAGAGTAG, the PBM binding z-score in experiment [1] worked out at 1.15; in experiment [2], 1.84; in experiment [3], 1.95; in experiment [4], 1.66; in experiment [5] it was 1.34; in experiment [6], 1.76. Moreover, the PBM binding z-score was -0.184 in experiment [7] and 0.649 in experiment [8].

Regarding CCTAGTTGGTCAGGAGGTCACACAGCGGATATGA, the PBM binding z-score in experiment [1] is 4.13; in experiment [2] it was 5.36; in experiment [3], 4.51; in experiment [4], 1.06; in experiment [5], 4.73; in experiment [6] it was 3.66. In addition, the PBM binding z-score in experiment [7] worked out at 2.76; in experiment [8], 3.13.

On to CCTATTAATTGACCATAAGGGCAACCGAAGCTCG, for which the PBM binding z-score was 1.91 in experiment [1]; 0.926 in experiment [2]; 1.1 in experiment [3]; 0.931 in experiment [4]; 0.841 in experiment [5]; 1.63 in experiment [6]. Further, the PBM binding z-score was found to be 1.81 in experiment [7] and 1.85 in experiment [8].

Take AGAATGAGGTTATCCGTAGATCAGGGAAGAAAGT: the PBM binding z-score was determined as 0.958 in experiment [1]; 2.14 in experiment [2]; 1.08 in experiment [3]; 1.82 in experiment [4]; 2.29 in experiment [5]; 2.33 in experiment [6]. Moreover, the PBM binding z-score came to 0.663 in experiment [7] and 0.958 in experiment [8].

In the case of CAAACTAGGTCAAGGTCAAAGCCGGTTTGTGCCA, the PBM binding z-score was 5.03 in experiment [1]; 6.1 in experiment [2]; 6.74 in experiment [3]; 2.67 in experiment [4]; 5.67 in experiment [5]; 4.39 in experiment [6]. Moreover, the PBM binding z-score turned out to be 3.5 in experiment [7] and 3.55 in experiment [8].

As to GCAACTGGGGCAAAGCAGGTTACCATAAGGTTGG, the PBM binding z-score is 1.27 in experiment [1]; 0.563 in experiment [2]; 0.56 in experiment [3]; -0.0375 in experiment [4]; 0.648 in experiment [5]; 2.78 in experiment [6]. Also, the values for the PBM binding z-score in experiment [7] and in experiment [8] were 0.101 and -0.248, respectively.

Consider GCGACTGGGGCAAAGCAGGGTACCATAAGGTTGG, for which the PBM binding z-score was 0.665 in experiment [1]; 0.296 in experiment [2]; 0.341 in experiment [3]; -0.678 in experiment [4]; 0.287 in experiment [5]; 1.61 in experiment [6]. In addition, the PBM binding z-score was -0.383 in experiment [7] and -0.139 in experiment [8].

As to TAGCCTAGGTCATTCGGCCAGTATAGTACGCATC, the PBM binding z-score in experiment [1] came out at 3.12; in experiment [2] it was 3.81; in experiment [3] it was 4.13; in experiment [4] it was 1.7; in experiment [5] it was 2.52; in experiment [6], 2.66. Further, the figures for the PBM binding z-score in experiment [7] and in experiment [8] were 0.61 and 1.6, respectively.
